uPA surface inh = qHTS for Inhibitors of Cell Surface uPA Generation; 330,000 tested, 0.31% active; Potency, µM (top dose mostly 38.3 µM), for inactives: at the top dose activity change, negative = inhibition, hits mostly inhibitors; cell surface uPA generation assay, qHTS; active = well fitted inhibition curve with a large enough effect; inconclusive = small, poorly fitted or top-dose-only effect; inactive = no such curve, though single readings can be large or run the other way; tested in mouse RAW 264.7 cells; also: potency is read from the fitted curve at half-maximal effect; % is scaled to controls: 0 for no effect and ±100 for the full control effect; nearly all actives have a fitted effect of over 55% in size
miR-21 reporter = qHTS Assay for Modulators of miRNAs and/orActivators of miR-21. HeLa miR-21 FLuc reporter, luciferase, 48 h. Potency, µM (doses to about 38.3 µM), for the others: top-dose activity change, positive = activation, actives largely listed as activators. 340,000 tested, under 10 active. AID 2288, 2010;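 also: % of control where 0% means no effect; miR-21 action dims this reporter so a rising signal means less miR-21 action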
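Compounds were titrated across several concentrations (up to approximately 40 uM) and incubated 48 hours with HeLa miR-21-FLuc reporter cells (miR-21 target sequence downstream of FLuc, endogenous miR-21). Readout was firefly luciferase luminescence after lytic detection reagent.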
TDP1 cell CPT = qHTS for Inhibitors of human tyrosyl-DNA phosphodiesterase 1 (TDP1): qHTS in cells in presence of CPT; Potency, µM (series often up to 46.2 µM), inactives show at the top dose activity change, negative = growth inhibition, usual class: inhibitors; 420,000 tested, 12% active; AID 686979, 2013; chicken DT40 Tdp1-/-;hTDP1 cells + 20 nM CPT, ATP luminescence, 48 h; also: potency is read from the fitted curve at half-maximal effect; % is scaled to controls: 0 for no effect and ±100 for the full control effect; nearly all actives have a fitted effect of over 55% in size
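Chicken DT40 Tdp1-/- cells stably complemented with human TDP1 were seeded at 400 cells/well in medium containing 20 nM camptothecin, exposed to pin-transferred compounds, and grown at 37 °C for at least 48 hr. Viability was read as ATP luminescence.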
TDP1 block = qHTS Assay for Inhibitors of Tyrosyl-DNA Phosphodiesterase (TDP1) | AID 485290, 2010 | recombinant TDP1, AlphaScreen DNA substrate cleavage | Potency, µM (series often up to 130 µM), for inactives: at the highest dose activity change, negative = inhibition, usual class: inhibitors | 350,000 tested, 0.28% active; also: potency is read from the fitted curve at half-maximal effect; % is scaled to controls: 0 for no effect and ±100 for the full control effect; nearly all actives have a fitted effect of over 40% in size
Target sequence (Q9NUW8 whole entry, looked up): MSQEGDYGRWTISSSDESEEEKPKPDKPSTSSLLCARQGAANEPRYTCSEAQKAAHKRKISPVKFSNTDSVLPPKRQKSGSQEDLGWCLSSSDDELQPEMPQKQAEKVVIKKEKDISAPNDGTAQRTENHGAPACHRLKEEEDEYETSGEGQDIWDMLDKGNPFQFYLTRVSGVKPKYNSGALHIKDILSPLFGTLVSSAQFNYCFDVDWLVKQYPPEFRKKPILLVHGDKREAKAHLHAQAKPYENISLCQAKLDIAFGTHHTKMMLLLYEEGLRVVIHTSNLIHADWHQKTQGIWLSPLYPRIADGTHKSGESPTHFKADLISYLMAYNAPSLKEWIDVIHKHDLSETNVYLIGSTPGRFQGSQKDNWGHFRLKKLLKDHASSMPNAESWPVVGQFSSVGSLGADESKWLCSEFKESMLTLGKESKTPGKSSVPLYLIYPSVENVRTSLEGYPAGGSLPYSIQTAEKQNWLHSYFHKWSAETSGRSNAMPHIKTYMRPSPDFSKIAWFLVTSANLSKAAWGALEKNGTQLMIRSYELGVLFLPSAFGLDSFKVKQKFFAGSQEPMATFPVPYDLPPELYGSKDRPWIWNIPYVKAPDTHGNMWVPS
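Recombinant human Tdp1 (E. coli-expressed, 1 nM final) preincubated with compounds 15 min at room temperature, then 5'-biotin/3'-phosphotyrosine-FITC DNA substrate (15 nM final) added for 5 min. AlphaScreen beads (10 ug/ml final) added 10 min; cleavage lowers signal.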
TDP1 cell noCPT = qHTS for Inhibitors of human tyrosyl-DNA phosphodiesterase 1 (TDP1): qHTS in cells in absence of CPT; Potency, µM (top dose mostly 46.2 µM), for inactives: at the top dose activity change, negative = growth inhibition, usual class: inhibitors; AID 686978, 2013; 420,000 tested, 15% active; DT40 Tdp1-/- hTDP1 cells, no CPT, ATP luminescence, 48 h; also: potency is read from the fitted curve at half-maximal effect; % is scaled to controls: 0 for no effect and ±100 for the full control effect; nearly all actives have a fitted effect of over 55% in size
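A cellular qHTS used chicken DT40 cells lacking endogenous Tdp1 but carrying stably transfected human TDP1. Compounds were applied without camptothecin, and cell growth kinetics were judged by ATP-dependent luminescence after ≥48 hr.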
* hit, by the source's call; ? = inconclusive; / = not tested or not shown; [ ] = another dose, or the depositor's remark. This is a sample that favours compounds with a hit; in the whole collection about 16% have one here. Unless noted, calls follow the shape of the dose curve; as a rule, active = well fitted curve in the direction sought with a large enough effect; inconclusive = small, poorly fitted or top-dose-only effect, or another doubt; inactive = no such curve, though single readings can be large; an effect the other way counts as inactive or inconclusive.

SMILES	uPA surface inh	miR-21 reporter	TDP1 cell CPT	TDP1 block	TDP1 cell noCPT
CC[C@H](CO)Oc1cc(NCc2ccc(Cl)c(Cl)c2)c2ncn(C(C)C)c2c1	?	/	16µM*	8%	?
COc1ccc2nc(SCC(=O)NC3CCCC3)c(C)cc2c1	-6%	13%	16µM*	6%	16µM*
CCOC(=O)c1cc2c(=Cc3ccc(N(C)C)cc3)c3ccccc3n2[n+]1C	-6%	/	0.58µM*	/	0.46µM*
O=C(CCNS(=O)(=O)c1cccc2nsnc12)NC1CCN(Cc2ccccc2)CC1	4%	-6%	-5%	-3%	?
O=C(COC(=O)/C=C/c1ccco1)Nc1ncc(Cl)cc1Cl	-10%	-4%	-10%	20µM*	-19%
CC1OC(C(C)(C)C)Cc2[nH][nH]c(=O)c21 (configuration not stated)	/	/	-14%	/	-14%
CCOc1ccccc1N=Nc1c(C)[nH]n(-c2ccccc2)c1=O	13%	-1%	-22%	/	-6%
Cc1ccc(-n2ncc3c(NCC4CCCO4)ncnc32)c(C)c1 (configuration not stated)	-1%	-9%	?	-7%	?
O=C(NC1=NCCS1)c1cc(-c2cccnc2)nc2ccccc12	1%	9%	16µM*	-5%	21µM*
COc1ccc(C(=O)NC(=S)Nc2ccc(CN3CCOCC3)cc2)cc1OC	15%	6%	?	/	21µM*
CC1=NN(c2ccccc2)C(=O)C1N=Nc1ccccc1 (configuration not stated)	-1%	-51%	7%	8%	-21%
COc1ccc(CCNC(=O)CCc2cn(Cc3ccc(C)cc3)c3ccccc23)c(OC)c1OC	/	6%	?	3%	?
CCOc1ccc(/C=N/NC(=O)c2nnn(-c3nonc3N)c2-c2ccc(OCC)cc2)cc1	0%	-6%	4%	-3%	4%
COc1ccc(/C=C/C(=O)Nc2ccc3nc(N4CCCCC4)cc(C)c3c2)cc1OC	/	-1%	2.9µM*	9%	2.6µM*
Cn1c(SCc2c(F)cccc2Cl)nc2ccccc2c1=O	3%	/	-25%	-12%	-27%
Cc1[nH]n(-c2ccccc2)c(=O)c1C(C[N+](=O)[O-])c1ccc(F)cc1 (configuration not stated)	-10%	-1%	7.3µM*	4%	12µM*
CC(=O)c1ccccc1OC(=O)c1ccc([N+](=O)[O-])o1	-3%	10%	?	-4%	-24%
Cc1cc(C)nc(SCc2nnc(SCC(=O)Nc3nc(-c4ccccc4)cs3)n2-c2ccccc2)n1	3%	8%	?	7%	18µM*
C#CCOC(=O)CN1C(=O)c2cccc3cccc(c23)C1=O	-3%	-31%	-4%	/	0%
CN1CCc2c(sc(/N=C/c3c[nH]c4ccccc34)c2C#N)C1	-1%	-11%	?	/	?
Cc1c(C(=O)OC2CCCCC2)[nH]c2c1C(=O)CC(c1ccccc1Cl)C2 (configuration not stated)	/	20%	4.1µM*	5%	2.1µM*
CC1(OC(=O)CCc2ccccc2)C(=O)C=C2C=C(c3ccc(C#N)cc3)N(C3CCCCC3)C=C2C1=O (configuration not stated)	-22%	10%	26µM*	6%[21 µM]	?
O=C(c1cc(S(=O)(=O)N2CCOCC2)ccc1Cl)N1CCC(Cc2ccccc2)CC1	3%	/	?	/	?
CN1CCN(c2ccc(NC(=O)c3ccc(-c4ccc(Br)cc4)o3)cc2)CC1	-1%	?	?	5%	29µM*
Cc1ccccc1C(=O)Nc1ccccc1C(=O)OCc1cc(=O)n2nc(C3CC3)sc2n1	/	-15%	-12%	-1%	?
SMILES	uPA surface inh	miR-21 reporter	TDP1 cell CPT	TDP1 block	TDP1 cell noCPT
COc1ccc(Cl)cc1N(CC(=O)N1CCCC1)S(=O)(=O)c1ccc(C)cc1	4%	-1%	?	/	?
Cc1[nH]c2ccccc2c1C(c1ccncc1)N1CCCCC1 (configuration not stated)	0%	5%	13µM*	-2%	16µM*
Cc1ccc(CCNC(=O)c2ccc3c(=O)n(-c4ccccc4)c(=O)[nH]c3c2)cc1	/	0%	-1%	3%	-14%
O=C1C2C3CCCC3=C3CCCC3C2C(=O)N1c1ccc(F)cc1 (configuration not stated)	15%	-4%	?	3%	18µM*
COc1ccc(N2CCN(C(=O)C(=O)c3c(C)[nH]c4ccccc34)CC2)cc1	0%	-3%	-18%	7%	?
COc1ccc2c(CN3CCN(C(C)=O)CC3)cc(=O)oc2c1	/	/	-10%	/	1%
CCCCNc1ccc(C(F)(F)F)cc1S(=O)(=O)NCCc1ccc(F)cc1	11%	/	18µM*	-9%[56.1 µM]	6.5µM*
COc1ccc(C2CC(=O)C(C=NCCO)=C(O)C2)cc1 (configuration not stated)	-9%	0%	-24%	/	8%
Cn1c(=O)cc(OCC(=O)N2CCN(c3cccc(C(F)(F)F)c3)CC2)c2ccccc21	/	-2%	21µM*	7%	15µM*
CCCN(CCC)C(=O)Cn1c(=O)n(CCC(=O)NCCc2ccccc2)c(=O)c2ccccc21	5%	-2%	1%	-6%	?
Cc1cc(Cl)c(S(=O)(=O)N2CCCC2)cc1OCC(=O)NC1CCCCC1	-5%	26%	15µM*	4%	18µM*
O=C(Nc1ccc(F)cc1)OCCOc1ccc([N+](=O)[O-])cc1	6%	-3%	-15%	-3%	?
Cc1cccc(OCCCSc2nc3ccccc3[nH]2)c1	3%	-3%	?	-1%	-13%
CC(=O)c1c(C)[nH]c(C(=O)N2CCN(c3ccccn3)CC2)c1C	-24%	8%	-13%	/	-3%
Cc1cc(C)n2nc(SCC(=O)NC3(C#N)CCCCC3)nc2n1	/	/	-17%	/	-16%
CCOC(=O)C1CCN(C(=O)C2(NC(=O)Nc3ccccc3Cl)CCCCC2)CC1	1%	4%	-13%	2%	-9%
CCCc1[nH]nc2c1C1(CCN(C(=O)OCc3ccccc3)CC1)C(C#N)=C(N)O2	-3%	-3%	21µM*	1%	?
COc1ccc(C(=O)OCC2CC(c3ccccc3)=NO2)cc1OC (configuration not stated)	14%	-13%	23µM*	5%	?
CC(OC(=O)COc1ccccc1[N+](=O)[O-])C(=O)Nc1ccc(N2CCOCC2)cc1 (configuration not stated)	0%	-12%	0%	2%	5%
O=S(=O)(c1ccc2ccccc2c1)n1cccn1	2%	0%	26%	4%	15%
